Assay outcomes deposited in PubChem BioAssay by National Center for Advancing Translational Sciences (NCATS).
The list is not random: actives were taken first. Their share in the collection is about 1.3%.
Anesthetic bind: candidate novel general anesthetic via apoferritin binding. P02791. apoferritin/1-aminoanthracene competitive binding, fluorescence. Potency, µM (doses to about 77.5 µM), for the others: at the highest dose activity change, negative = displacement, hits mostly inhibitors. actives 0.074% (n = 350,000). AID 485281; also: potency is read from the fitted curve at half-maximal effect; % is scaled to controls: 0 for no effect and ±100 for the full control effect; nearly all actives have a fitted effect of over 20% in size
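Read-out: endpoint 1-AMA fluorescence, excitation 380 nm and emission 535 nm, after compounds sit 10 min at room temperature with 10 uM horse-spleen apoferritin in 50% saturated 1-AMA/PBS. Values come from four-parameter Hill fits.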
GALK inhibitor: inhibitors of human galactokinase; Purified GALK, Kinase-Glo residual ATP luminescence; AID 1868; Potency, µM (doses to about 57.5 µM), for the others: at the highest dose activity change, negative = inhibition, hits mostly inhibitors; actives 0.007% (n = 270,000); P51570; also: potency is read from the fitted curve at half-maximal effect; % is scaled to controls: 0 for no effect and ±100 for the full control effect
Target sequence (P51570 whole entry, looked up): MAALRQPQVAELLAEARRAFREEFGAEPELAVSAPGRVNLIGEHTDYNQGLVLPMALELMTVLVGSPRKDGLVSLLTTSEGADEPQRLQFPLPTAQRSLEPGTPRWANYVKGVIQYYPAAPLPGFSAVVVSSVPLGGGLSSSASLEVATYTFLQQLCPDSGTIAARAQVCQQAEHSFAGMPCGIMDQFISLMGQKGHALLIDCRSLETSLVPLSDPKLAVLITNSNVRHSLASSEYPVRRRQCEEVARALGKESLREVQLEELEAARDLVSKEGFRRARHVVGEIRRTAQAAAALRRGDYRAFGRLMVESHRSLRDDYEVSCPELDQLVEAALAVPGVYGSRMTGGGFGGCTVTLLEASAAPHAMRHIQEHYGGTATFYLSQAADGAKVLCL
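Compounds were pin-transferred into ATP buffer (35 uM final), then GALK plus galactose (5 nM, 100 uM final) was added. After 1 h at room temperature, Kinase-Glo Plus was added and luminescence read after 10 min.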
TrxR1 inh: rat TrxR1 inhibition; recombinant rTrxR1, NADPH fluorescence consumption, selenite substrate; Potency, µM (series often up to 114 µM), for inactives: at the top dose activity change, negative = inhibition, actives largely listed as inhibitors; actives 1% (n = 390,000); AID 588453; also: potency is read from the fitted curve at half-maximal effect; % is scaled to controls: 0 for no effect and ±100 for the full control effect; nearly all actives have a fitted effect of over 65% in size
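Rat TrxR1 (90 nM in the dispensed reagent) was pre-reduced with 400 uM NADPH for 5 min at room temperature, then incubated with compound for 15 min. After 400 uM selenite was added, NADPH fluorescence (Ex 340/Em 450 nm) was followed for 8 min.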
IDH1 R132H inh: blocks human mutant IDH1 R132H enzyme; O75874; IDH1-R132H enzyme, NADPH consumption, diaphorase/resazurin fluorescence; Potency, µM (series often up to 76.6 µM), without a hit: at the top dose activity change, negative = inhibition, usual class: inhibitors; actives 0.093% (n = 390,000); AID 602179; also: potency is read from the fitted curve at half-maximal effect; % is scaled to controls: 0 for no effect and ±100 for the full control effect; nearly all actives have a fitted effect of over 65% in size
Target sequence (O75874 whole entry R132H, stated change not applied): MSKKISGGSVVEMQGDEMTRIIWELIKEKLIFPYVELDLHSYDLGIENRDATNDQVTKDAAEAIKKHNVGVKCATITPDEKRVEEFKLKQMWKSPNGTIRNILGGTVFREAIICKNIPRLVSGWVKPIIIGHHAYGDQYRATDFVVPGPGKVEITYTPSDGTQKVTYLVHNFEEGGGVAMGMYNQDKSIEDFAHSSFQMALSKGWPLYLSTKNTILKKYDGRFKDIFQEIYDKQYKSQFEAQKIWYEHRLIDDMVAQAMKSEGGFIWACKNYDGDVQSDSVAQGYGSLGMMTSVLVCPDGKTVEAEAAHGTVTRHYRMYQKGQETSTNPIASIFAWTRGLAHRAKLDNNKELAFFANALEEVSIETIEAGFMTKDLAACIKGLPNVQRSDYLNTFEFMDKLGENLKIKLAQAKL
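IDH1-R132H (0.5 ug/mL) preincubated 30 min with compound, then NADPH (0.016 mM) and alpha-KG (2 mM) added; 80 min at RT, pH 7.5. Remaining NADPH coupled via diaphorase/resazurin to fluorescence (540/590 nm); concentration-response curves normalized to no-enzyme control.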
TrxR1 substrate: is turned over as a substrate by rat TrxR1 | O89049 | purified TrxR1 substrate turnover, NADPH consumption readout | Potency, µM (top dose mostly 114 µM), inactives show at the top dose activity change, negative = substrate turnover | actives 0.01% (n = 390,000) | AID 588456; also: potency is read from the fitted curve at half-maximal effect; % is scaled to controls: 0 for no effect and ±100 for the full control effect; nearly all actives have a fitted effect of over 50% in size
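Rat TrxR1, dispensed at 90 nM, was prereduced with 400 uM NADPH (final) for 5 min at ~22 deg C, then incubated with compound 15 min before 400 uM selenite. A first-read NADPH fluorescence drop versus no-compound background flagged substrates.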
PKM2 act: activators of human pyruvate kinase M2; P14618; purified PKM2, Kinase-Glo ATP luminescence, activation; response scale: 0% is enzyme alone, no compound; Potency, µM (series often up to 57.5 µM), for the others: at the top dose activation, most hits filed as activators; actives 0.34% (n = 260,000); also: potency is read from the fitted curve at half-maximal effect; % is scaled to controls: 0 for no effect and ±100 for the full control effect; nearly all actives have a fitted effect of over 55% in size
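Purified hPK-M2 (>95%) run at intermediate activity with 0.1 mM ADP and 0.5 mM PEP in 50 mM imidazole pH 7.2, KCl, MgCl2; 1 h room temperature. ATP formed read by Kinase-Glo luminescence; normalized to uninhibited and no-enzyme controls.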
IDH1 autofl: autofluorescence interference, mutant IDH1 hit counter-screen | inhibition of signal, % at 51.2 µM | shares compounds with IDH1 R132H inh | Resorufin detection reagent fluorescence interference, cell-free | 750 tested, under 10 active;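 also: 0% = wells with normal resorufin and full inhibition = wells lacking resorufin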
IDH1 WT: selectivity of mutant IDH1 inhibitors: human wild-type IDH1; actives 9% (n = 750); WT IDH1 enzyme, NADPH diaphorase/resazurin fluorescence; shares compounds with IDH1 R132H inh; Potency, µM (highest dose often 115 µM), inactives show at the highest dose activity change, negative = inhibition, actives largely listed as inhibitors; AID 623995;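 also: potency is read from the fitted curve at half-maximal effect; 0% = full WT IDH1 enzyme control and full inhibition = no enzyme wells; nearly all actives have a fitted effect of over 55% in size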
IDH1 R132H conf: confirmation of human mutant IDH1 inhibitors | shares compounds with IDH1 R132H inh | IDH1 R132H enzyme, NADPH diaphorase/resazurin fluorescence | actives 83% (n = 750) | AID 624002 | Potency, µM (doses to about 76.6 µM), without a hit: at the highest dose activity change, negative = inhibition, most hits filed as inhibitors; also: potency is read from the fitted curve at half-maximal effect; nearly all actives have a fitted effect of over 50% in size
* = called active by the depositor; ? = inconclusive; . = no result shown; [ ] = remark or other dose. Calls follow the shape of the dose curve; as a rule, active = well fitted curve in the direction sought with a large enough effect; inconclusive = small, poorly fitted or top-dose-only effect, or another doubt; inactive = no such curve, though single readings can be large; an effect the other way counts as inactive or inconclusive.

SMILES | Anesthetic bind | GALK inhibitor | TrxR1 inh | IDH1 R132H inh | TrxR1 substrate | PKM2 act | IDH1 autofl | IDH1 WT | IDH1 R132H conf
COc1cccc(N(C(=O)c2cnccn2)C(C(=O)NC2CCCCC2)c2ccc(Cl)cc2)c1 (configuration not stated) | -2.2% | 1.3% | 34.2%[57.1 µM] | -5.9% | 3.5%[57.1 µM] | -0.1% | . | . | .
Cc1ccccc1N(C(=O)c1snc(C(N)=O)c1N)C(C(=O)NC1CCCC1)c1ccco1 (configuration not stated) | 3.6% | 9.7% | -4.8% | ? | 51.0% | 3.6% | 1.8 | 12.6% | 39.8µM*
O=S(=O)(c1ccc(NC(=S)N/N=C/c2cccc(Oc3ccccc3)c2)cc1)N1CCOCC1 | ? | -1.4% | -16.0%[57.1 µM] | ? | 0.9%[57.1 µM] | -1.4% | 2.0 | 3.6% | ?
COc1ccc(C2COc3cc(O)ccc3C2)c(OC)c1O (configuration not stated) | . | . | 14.0% | 10.1% | 8.5% | . | . | . | .
Cc1ccc(-c2nc3ccccc3s2)cc1NC(=S)NC(=O)/C=C/c1ccco1 | -23.7% | -1.1% | -50.6% | 8.1% | 19.0%[57.1 µM] | 6.9% | . | . | .
COC(=O)CSc1nnc([C@H](Cc2ccccc2)NC(=O)OC(C)(C)C)o1 | -17.0% | 4.3% | -3.1% | 0.2% | 0.1% | 14.8% | . | . | .
CCOc1cccc(N(C(=O)Cc2cccs2)C(C(=O)NC2CCCCC2)c2cccn2C)c1 (configuration not stated) | -11.6% | 0.8% | 20.0% | ? | 7.6% | -8.3% | -1.6 | 7.5% | 15.8µM*
O=C(CCCC(=O)N(c1ccc2c(c1)OCCO2)C(C(=O)NC1CCCCC1)c1ccc(F)cc1)Nc1ccccn1 (configuration not stated) | -7.3% | -1.6% | 3.4% | 9.27µM* | 3.7% | 0.1% | -7.6 | 2.1% | 12.6µM*
O=C(/C=C/Nc1ccccc1)c1ccccc1 | -10.8% | 6.4% | -2.3% | 4.2% | 0.8% | 3.9% | . | . | .
COC(=O)C(CC(=O)c1ccc(C)cc1)n1nc(C)cc1C (configuration not stated) | 20.3% | -4.5% | ? | -3.5% | 12.4% | 4.1%[11.5 µM] | . | . | .
N#CC1=C(N)C(C#N)(C#N)C(c2ccncc2)C2CN(C(=O)OCc3ccccc3)CC=C12 (configuration not stated) | 3.0% | -5.1% | -34.6% | 46.5µM* | 7.4% | 11.9% | -9.2 | 28.8% | 44.7µM*
Cc1ccc2oc(-c3ccc(C)c(NC(=O)c4ccc(-c5ccccc5[N+](=O)[O-])o4)c3)nc2c1 | -2.4% | . | 21.0% | -8.9% | -3.6% | . | . | . | .
O=C(Nc1nnc(SCc2ccc(F)cc2)s1)c1ccc2ncsc2c1 | -20.5% | -9.4% | 10.8% | 52.1µM* | 12.0% | 0.9% | -1.8 | -16.1% | 50.1µM*
Cc1ccccc1N1C(=O)Cc2ccccc2C1=O | 0.3% | 0.3% | ? | -4.1% | 5.0% | 23.6% | . | . | .
COc1ccccc1CNS(=O)(=O)c1ccc2c(c1)CC(C)N2C(C)=O (configuration not stated) | -6.8% | . | 3.4% | 2.2% | -5.1% | . | . | . | .
Cc1cc(NC(=O)CCC(=O)N(Cc2ccco2)C(C(=O)NC2CCCC2)c2ccc(F)cc2)no1 (configuration not stated) | -7.8% | 0.6% | 6.2%[57.1 µM] | 3.2% | 6.2%[57.1 µM] | 0.9% | . | . | .
CC(C)Cn1c(=O)c2ccccc2n2c(CCC(=O)Nc3ccc(F)cc3)nnc12 | -1.0% | . | 6.6% | 0.0% | -3.3% | . | . | . | .
CCOc1ccc2c(c1)c(=O)c(C(=O)c1ccc(C)cc1)cn2Cc1ccccc1OC | -10.5% | . | 12.9% | -15.5% | -6.0% | . | . | . | .
CC(=O)Nc1ccc(C=NNc2ccc(S(=O)(=O)Nc3ccccc3C(=O)O)cc2[N+](=O)[O-])cc1 | . | . | -25.4% | -3.9% | -19.3% | . | . | . | .
O=C(Nc1ccccc1F)c1oc2ccccc2c1NC(=O)c1c(F)cccc1F | -6.9% | . | 8.1% | 3.0% | 33.1% | . | . | . | .
O=C(C[n+]1cccc(Br)c1)c1ccc(I)cc1 | . | . | -11.5% | . | -1.0% | . | . | . | .
O=C(Cc1ccc(OCc2ccccc2)cc1)NO | . | . | 13.0% | . | 5.2% | . | . | . | .
CN(C)/[N+]([O-])=N/Oc1ccc([N+](=O)[O-])cn1 | . | . | 2.2% | . | -0.7% | . | . | . | .
CCOc1ccc(-c2nnc(SCC(=O)NCCC(C)C)nc2-c2ccc(OCC)c(OC)c2)cc1OC | -4.8% | . | 7.6%[57.1 µM] | -7.3% | -5.0%[57.1 µM] | . | . | . | .
CCc1ccc(OCCn2c(C3CC(=O)N(Cc4ccc(F)cc4)C3)nc3ccccc32)cc1 (configuration not stated) | -17.4% | . | 7.8% | ? | -4.7% | . | -3.8 | -8.0% | ?
CCC(=O)N(CCC(Cc1ccccc1)c1ccc2c(c1)OCO2)Cc1ccccc1F (configuration not stated) | 64.7% | 5.1% | -18.9% | ? | -0.6% | -0.9% | -4.9 | 8.4% | 14.1µM*
Cc1ccc(C)c(NC(=O)CN2C(=O)C3(SCC(=O)N3c3ccc(C)c(C)c3)c3ccccc32)c1 (configuration not stated) | ? | . | 9.2% | 10.7% | -0.2% | . | . | . | .
O=C(/C=C/c1ccccc1O)c1ccco1 | -20.5% | -4.9% | -47.1% | 7.9% | 8.2%[57.1 µM] | 4.5% | . | . | .
CO[C@@H]1COC(=O)[C@H](C)NC(=O)C/C=C\[C@@H](C)[C@H](OC)COC(=O)[C@H](C)NC(=O)C/C=C\[C@H]1C | -2.2%[15.3 µM] | . | . | . | . | . | . | . | .
Cc1ccc(Nc2cc(C)c(C#N)c3nc4ccccc4n23)c(C)c1 | -1.5% | . | ? | 39.8µM* | 8.6% | . | 1.0 | -1.5% | 14.1µM*
